# LmPK inhibitor = blocks Leishmania mexicana pyruvate kinase activity | purified LmPK, Kinase-Glo ATP luminescence, 1 h | Potency, µM (highest dose often 57.5 µM), inactives show at the highest dose activity change, negative = inhibition, usual class: inhibitors | actives 0.37% (n = 290,000) | AID 1721; also: potency is read from the fitted curve at half-maximal effect; % is scaled to controls: 0 for no effect and ±100 for the full control effect
# Target sequence (Q27686 whole entry, looked up): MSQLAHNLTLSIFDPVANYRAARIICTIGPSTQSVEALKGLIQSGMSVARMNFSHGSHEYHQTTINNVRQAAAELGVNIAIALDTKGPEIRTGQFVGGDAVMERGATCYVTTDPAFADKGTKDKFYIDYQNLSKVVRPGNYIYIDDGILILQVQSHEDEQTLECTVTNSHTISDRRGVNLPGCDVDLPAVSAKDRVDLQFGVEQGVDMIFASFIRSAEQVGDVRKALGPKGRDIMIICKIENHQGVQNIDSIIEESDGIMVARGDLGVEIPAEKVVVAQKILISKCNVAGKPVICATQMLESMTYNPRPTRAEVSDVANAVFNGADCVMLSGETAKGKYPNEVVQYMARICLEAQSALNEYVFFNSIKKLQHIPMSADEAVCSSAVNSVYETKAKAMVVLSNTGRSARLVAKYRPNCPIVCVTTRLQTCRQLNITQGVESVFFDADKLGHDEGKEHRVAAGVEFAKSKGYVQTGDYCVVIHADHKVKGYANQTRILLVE
#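 Pyruvate kinase activity monitored as ATP production (luciferase luminescence). Conditions: 0.1 nM enzyme, 0.5 mM PEP, 0.1 mM ADP, 1 h, RT; normalized against uninhibited and no-enzyme wells.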
# Tb PYK inh = inhibitors of Trypanosoma brucei pyruvate kinase. Q57TT1. TbPYK enzyme, Kinase-Glo Plus ATP luminescence, 45 min. Potency, µM (doses to about 76.8 µM), inactives show at the top dose activity, negative = inhibition, hits mostly inhibitors. actives 0.12% (n = 410,000). AID 624173; also: potency is read from the fitted curve at half-maximal effect; % is scaled to controls: 0 for no effect and ±100 for the full control effect; nearly all actives have a fitted effect of over 50% in size
#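 ADP (130 uM final) triggers the TbPYK reaction after compound addition; incubation is 45 min at room temperature. Kinase-Glo Plus is then added and luminescence imaged. Normalized data are fitted to concentration-effect curves.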
# FBPA Giardia inh = blocks Giardia fructose-bisphosphate aldolase activity; A8B2U2; purified Giardia FBPA; Potency, µM (titrated, usually from 59.6 µM), without a hit: top-dose activity, negative = inhibition, hits mostly inhibitors; actives 0.71% (n = 290,000); AID 2451; also: potency is read from the fitted curve at half-maximal effect; % is scaled to controls: 0 for no effect and ±100 for the full control effect; nearly all actives have a fitted effect of over 55% in size
#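 Giardia FBPA (40 nM reagent) was preincubated 10 min at RT with compound (up to 57.5 uM final), then substrate plus GAPDH/TPI/NAD/arsenate coupling system with diaphorase/resazurin was added; resorufin fluorescence (525/598 nm) was read after 20 min.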
# Shiga toxin inh = inhibitors of Shiga toxin in Vero cells; inhibition, % at 38.7 µM; actives 9.2% (n = 290,000); Vero cells, Shiga toxin protein synthesis inhibition reporter; in the data active = inhibition mostly above about 28%, no sharp cut-off; inactive = mostly below about 43%; also: 0% is about no effect
# RE007 growth inh = less growth of the S. pombe RE007 Vpr strain. S. pombe RE007 Vpr strain, BacTiter-Glo ATP luminescence, 24 h. Potency, µM (titrated, usually from 92.2 µM), for inactives: top-dose activity change, negative = less growth, hits mostly inhibitors. actives 0.21% (n = 360,000); active = well fitted falling curve with a large enough effect; inconclusive = small, poorly fitted or top-dose-only effect; inactive = no such curve, though single readings can be large or run the other way; also: potency is read from the fitted curve at half-maximal effect; % is scaled to controls: 0 for no effect and ±100 for the full control effect; nearly all actives have a fitted effect of over 50% in size
#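 Fission yeast strain RE007, carrying one chromosomally integrated HIV-1 vpr copy, was seeded at OD 0.01 in PMG+AL medium with 23 nL pinned compound. After 24 h at 30 °C and 99% humidity, viability was read by BacTiter-Glo luminescence.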
# Cycloheximide cs = affects cycloheximide protein synthesis inhibition readout, counter-screen; cell reporter, cycloheximide protein synthesis inhibition counterscreen; max response, %; actives 12% (n = 300,000); in the data active = max response mostly above about 13%, no sharp cut-off; inactive = mostly below about 14%; also: read at 38.3 µM for the half of the compounds with a filed dose; 0% is about no effect
# * hit, by the source's call; ? = inconclusive; · = not tested or not shown; + = active, no number; [ ] = dose if it differs, or a comment. This is one part of a sample in which hits are shown more often than they occur. Unless noted, calls follow the shape of the dose curve; as a rule, active = well fitted curve in the direction sought with a large enough effect; inconclusive = small, poorly fitted or top-dose-only effect, or another doubt; inactive = no such curve, though single readings can be large; an effect the other way counts as inactive or inconclusive.
SMILES,LmPK inhibitor,Tb PYK inh,FBPA Giardia inh,Shiga toxin inh,RE007 growth inh,Cycloheximide cs
CC(C)ON(CC(=O)NO)S(=O)(=O)c1ccc(-c2ccccc2)cc1,·,·,19.3%,-19.5,·,-4.9
COc1cc(SC)ccc1C(=O)Nc1ccncc1,3.0%,-1.6%,1.5%,49.9,20.8%,33.1*
COc1ccccc1-c1cc2nc(C)c(CCC(=O)NCCc3cccc(C)c3)c(C)n2n1,·,-0.8%,·,·,·,·
CCC(C)c1cc([N+](=O)[O-])cc([N+](=O)[O-])c1OC(=O)OC(C)C (centres undefined),·,·,-17.8%,15.5,·,6.4
Cc1c(Br)cccc1NC(=O)c1sccc1-n1cccc1,6.1%,-2.6%,-12.0%,-12.3,4.2%,12.7
Cc1ccc(/C=N/NC(=O)c2ccccn2)o1,-13.3%,-10.0%,-13.9%,47.2*,6.5%,41.6*
OC[C@H]1O[C@H](n2cnc3c(NC4CCCC4)nc(Cl)nc32)[C@@H](O)[C@@H]1O,·,·,-0.7%,·,·,·
CSc1ccccc1NC(=O)Nc1ccc(F)c(Cl)c1,-8.6%,-5.8%,-7.3%,60.8*,6.6%,34.2*
COc1ccc(-c2csc(CCn3nc(C)cc3C)n2)cc1OC,-0.3%,3.7%,-1.4%,-3.4,14.4%,14.9
CC(=O)c1cc2c(cc1NC(=O)CSc1nc3ccc(C)cc3[nH]1)OCO2,2.2%,-1.4%,-3.2%,4.2,-10.1%,19.7*
CCOCC(=O)Nc1cc(C(=O)Nc2ccccc2)ccc1Cl,-27.1%,0.0%,1.9%,18.2,-10.9%,13.9
CCCn1c2ccccc2c2cnn(CC(=O)N3CCC(C(=O)OCC)CC3)c(=O)c21,·,-3.2%,·,·,·,·
O=S(=O)(c1cccc(-c2nnc(SCc3nc4ccccc4s3)o2)c1)N1CCOCC1,0.1%,-2.3%,1.3%,128.2*,1.8%,97.3*
Brc1ccccc1OCCCOc1cccc2cccnc12,2.9%,2.4%,-0.8%,·,-11.4%,33.3*
Cc1ccccc1-c1noc(-c2ccc(Cl)cc2)n1,-10.0%,-5.6%,0.2%,25.7,5.3%,24.0*
COc1ccc(Cn2c(-c3ccc(Br)cc3)c[n+]3ccccc23)cc1,-11.2%,3.3%,3.5%,48.6*,-23.0%,56.6*
Oc1c(Cl)cc(Cl)cc1C1=NNC(c2ccc(Cl)cc2)C1 (centres undefined),-1.4%,1.3%,6.7%,73.2*,1.0%,30.8*
CCc1cccc(-n2c(=O)c3cccnc3n2CC(=O)Nc2ccc(OC)c(Cl)c2)c1,·,-1.6%,·,·,·,·
CCOC(=O)c1noc2ncnc(N3CCC(C)CC3)c12,·,-2.2%,·,·,·,·
Cc1cc(S(=O)(=O)Nc2cc3c(cc2NCc2ccccc2)n(C)c(=O)n3C)ccc1F,·,-7.0%,·,·,·,·
CCOc1ccc(-c2ccc(SCC(=O)NC3CCCCC3)nn2)cc1,1.4%,-7.6%,-0.5%,39.3,-13.6%,16.7*
COC(=O)c1ccc(NC(=O)c2cc(S(=O)(=O)N3CCc4ccccc43)cn2C)cc1,·,-0.9%,·,·,·,·
Clc1nnc(N/N=C/c2ccccc2)c2ccccc12,-21.8%,-6.7%,-13.7%,65.2,?,47.0*
CCN(CC)CCN(C(=O)C1=COCCO1)c1nc2ccc(C)cc2s1,-11.3%,3.6%,·,34.9*,1.4%,18.4*
Nc1nc(Cl)nc2c1ncn2[C@@H]1O[C@H](CO)[C@H](O)[C@H]1O,·,·,-1.9%,·,·,·
SMILES,LmPK inhibitor,Tb PYK inh,FBPA Giardia inh,Shiga toxin inh,RE007 growth inh,Cycloheximide cs
CCCCCCCCC/C(=N\O)c1ccccn1,1.6%,3.1%,-2.9%,82.6*,?,23.6*
CC(=O)Oc1ccc(C(=O)[C@H]2[C@H]3C(=O)N(c4ccc5ccccc5c4)C(=O)[C@H]3[C@@H]3C=CC=NN32)cc1,-0.3%,-12.9%,-14.0%,41.0,6.5%,37.1*
Nc1c(C(=O)Nc2ccccc2)sc2nc3c(cc12)CN(Cc1ccccc1)CC3,·,-10.5%,·,·,·,·
CC(SCc1ccccc1)C(=O)Nc1ccc2c(c1)OCO2 (centres undefined),3.1%,2.6%,-0.9%,44.4,-4.6%,37.1*
COc1ccccc1NC(=O)CSc1nnc(-c2ccccc2)o1,14.9%,-3.2%,-10.1%,58.9,-3.5%,17.6
Cc1c(Cl)cccc1-c1ccc(CNc2ccc3[nH]c(=O)[nH]c3c2)o1,·,-9.7%,·,·,·,·
COc1ccc(C(CC(=O)Nc2ccc(F)c(Cl)c2)N2Cc3ccccc3C2=O)cc1OC (centres undefined),·,0.5%,·,·,·,·
Cc1[nH]n(-c2ccccc2)c(=O)c1N=Nc1ccc(F)cc1,1.9%,1.6%,?,30.6,5.2%,13.2*
O=C(N/N=C/c1ccc([N+](=O)[O-])cc1)c1cccs1,2.5%,-0.1%,1.8%,31.2,-0.8%,34.3*
c1ccc(-c2nnc(CSc3nncs3)o2)cc1,-0.4%,-4.3%,1.7%,62.6*,28.6%,46.5*
Cn1c(=NC(=O)c2ccccc2[N+](=O)[O-])sc2cccc(F)c21,-2.3%,1.8%,-0.9%,162.0*,21.6%,63.3*
CCCOc1ccc(C(=O)Nc2ccc(NC(=O)c3ccccc3)c(Br)c2)cc1,·,-1.8%,·,·,·,·
CCC(Sc1nc2ccccc2c2nc(CCc3c(C)n[nH]c3C)nn12)C(=O)Nc1ccc(OC)cc1 (centres undefined),·,-4.6%,·,·,·,·
CCCCNC(=O)CCCn1c(=O)c2ccccc2n(CC(=O)Nc2ccccc2OCC)c1=O,·,-1.8%,·,·,·,·
Cc1cc(C)c(C#N)c(SCc2nnc(-c3ccccc3)o2)n1,2.8%,-22.5%,-0.4%,91.7*,·,40.2*
Oc1ccc(N2CCN(Cc3c(-c4ccccc4)nc4ccccn34)CC2)cc1,?,?,-4.4%,0.3,-5.1%,0.2
Cc1nnc(SCc2nc3ccccc3s2)n1N,7.8%,-1.3%,-0.7%,76.1*,6.9%,43.7*
Cc1cc(NC(=O)C(=O)c2cn(C)c3ccccc23)no1,6.0%,1.7%,1.3%,42.4,-22.0%,18.4*
C/C(=C1/C(=O)N(c2ccc([N+](=O)[O-])cc2)N=C1c1ccccc1)N(C)C,2.0%,·,4.5%,33.1,·,24.5*
C=CCSc1nc(=O)n2ccc(C)cc2n1,10.4%,1.9%,-6.5%,36.5,16.6%,27.6*
Cc1cccc(-c2noc(CSc3ccccc3)n2)c1,-5.8%,-7.6%,3.9%,67.1*,?,44.5*
CCN(CC)c1ccc(-c2nc(-c3ccccn3)no2)cc1[N+](=O)[O-],·,-3.8%,·,·,·,·
CCN(CC)C(=O)c1ccc(C(=O)Nc2ccc(F)cc2)cc1,·,-2.7%,·,·,6.5%,·
N#C/C(=N\Nc1ccc(Cl)cc1)C(=N)N1CCCCCC1,4.6%,-3.0%,-7.7%,144.6*,-9.5%,42.8*
Clc1ccc(-c2nc(-c3cnccn3)no2)cc1,7.94µM*,-12.5%,3.2%,58.6*,?,30.2*

# Bioassay records as filed in PubChem BioAssay.
